Screen size: about 53,000 sequences; about 3,700 (7%) were called active. This is one part of a sample in which actives are shown more often than they occur.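 The calls were made as follows: active = gene knockdowns whose robust z-score for IL-1 alpha signal is at least 2 or at most -2, so actives lie on both sides; inactive = the rest.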
experiment: Components of the Cytosolic LPS Sensing Pathway: Gene Identification via Genome-wide siRNA Screen; conditions: RAW264.7 macrophages, IL-1a HTRF, actives lie on both sides, screened at 100 nM (by protocol), cells primed 5 h with Pam3CSK4 first;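 also: robust z of the log signal after scaling to non-targeting control siRNA wells of the plate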
In short: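 RAW264.7 mouse macrophages reverse-transfected with single siRNAs (100 nM final) for 48h, primed with Pam3CSK4 for 5 hours, then transfected with LipidA for 24 hour. Supernatant IL-1a read by HTRF; values normalized to negative-control median, log-transformed robust z-scores.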

Sequence	z-score
GGCCAUUUAUCCAUGGUUGTT against Zdhhc17	0.954 (inactive)
GGAGUUGCCCUCAUCUUCATT against Casp6	-1.59 (inactive)
CGGCUAGAUGAUCCUACCUTT against Tsga13	-0.542 (inactive)
GCCUGUUGCUAUGAAUGGUTT against Zfp597	-0.353 (inactive)
CCACCCAAAAGUAAAAAGUTT against Rpp38	-1.29 (inactive)
GCUGUUGUUCAAUGCCCUGTT against Olfr392	-0.616 (inactive)
GGACAAUAUCAGAAAGAGUTT against Purg	1.13 (inactive)
GCUACCCAUGAGCUUUCGATT against S100a3	0.495 (inactive)
GGACCAAAAGGAAAAUCCATT against Kcnj6	-1.05 (inactive)
GCAGGAUAUGUAAAGGUUUTT against Gimap3	-0.924 (inactive)
GGGCUGUGGAAACAAUUUATT against Zpld1	2.32 (active)
CCUCUGUCUGCUAAUAAGATT against R3hdm4	1.01 (inactive)
GGUUGUUCGUGGACACUACTT against Rpl26	-0.404 (inactive)
UCUCCUUCCUAACUUCAACTT against Tmem252	0.747 (inactive)
GGAGGAAAUAUGUUAACUATT against Atp6ap2	1.22 (inactive)
GGCAGCUAGAGAGAAUCCUTT against Akr1c12	-2.45 (active)
GGAAGUUCCACGUUAUUGUTT against Eif2b2	-1.3 (inactive)
GGUUUGGCAUCUAAAGAGCTT against Olfr1412	-2.42 (active)
GGAAACAGCAUCAUCAUGUTT against Snrpg	-2.28 (active)
GCAUAGCCACAAGGUUAAUTT against Nat8f4	0.35 (inactive)
GGAGAUGGCACAGUCAGUCTT against Slc22a8	-0.338 (inactive)
GCUUAGAUCUUACCCACCCTT against Ptcra	2.52 (active)

Sequence	z-score
GGGCUCUACUAUUUUUUUUTT against Polh	-2.68 (active)
GGGAAAGACCAUGUUUGUATT against Ttbk2	0.493 (inactive)
GGUUGUUAAGCUGAAGCAATT against Prkacb	-0.219 (inactive)
GCAGCGAGGUUAUCAGUAATT against Sox8	-0.554 (inactive)
CCUUAAUUGGGUUGAAUUCTT against Olfr878	2.44 (active)
CCUAGAAAAGUCAUUGUCATT against 3010003L21Rik	-2.08 (active)
GGUUCUUUUUACUCAGUGGTT against Ankhd1	-2.53 (active)
GGACAGGAUGAGUUUGACATT against Rhou	-1.52 (inactive)
CCAGACACGCAUUGCGAAATT against H2-M2	0.357 (inactive)
GGCCAUCAAGGUCUUUUCUTT against Washc1	-1.34 (inactive)
GGCAACAGUGCAUUCAAGUTT against Nptx2	3.39 (active)
GAUGACUAGCUCUACUUUATT against Olfr738	-0.0882 (inactive)
GCCCAAGAAUGUGCCUUAUTT against Olfr1278	-0.578 (inactive)
GGAGAUGAUCGACGAAGUATT against Tnnc1	0.914 (inactive)
GGAACCACACAUGUGUUAATT against Grik2	-0.281 (inactive)
GAGUUGGCUCGAAACUGCCTT against Fbxl15	3.54 (active)
GGUAGCUAAGAAGUUUAUUTT against Dck	1.55 (inactive)
GGAUAAUGGUUUAAAACUCTT against Bmt2	-1.34 (inactive)
GGAGCUGAGAAACAAGAUUTT against Bspry	-0.972 (inactive)
CCUCAUCGAAUUCGAUACCTT against Arrb2	-0.181 (inactive)
CCAGUAUAUUCUGAGGGUUTT against Isl1	0.374 (inactive)
GGGAAGGAUGACCUAACAATT against Gpatch4	-0.839 (inactive)

Sequence	z-score
GCCUAUGAUAAGUCUGUGUTT against Ifitm10	-2.25 (active)
GGUGACAGGAAAGUUCUGUTT against Gsdmc2	2.07 (active)
GGUAGGGACCUAUCCUUGGTT against Cramp1l	-0.518 (inactive)
GGAAGUGCUUUGAAGAAGATT against Strip2	1.21 (inactive)
GCCUCAUCGUCAUCGCCAATT against Gpbar1	-0.897 (inactive)
GCUGUGGUACAACCACAUUTT against Lrrc8a	-0.244 (inactive)
GGACUUCACAAGACUUCAATT against Nfam1	2.06 (active)
CGAAACUGGUCUUUAUACUTT against Tigd4	-1.27 (inactive)
GGCACUGAUAAGAAGUACCTT against Dnah1	0.772 (inactive)
GGCACACUUAAGUAAAAGUTT against Kras	-0.542 (inactive)
GCACCAAAAUACACGAAAGTT against Ptpdc1	-1.11 (inactive)
GGCCACAAUGGAUCAGAUGTT against Gldn	1.53 (inactive)
CCACUAUGUUCUGUGGCAATT against Olfr736	-2.33 (active)
CCUAUCUCUUAGCAAAGAUTT against 2010003K11Rik	2.87 (active)
GGUUAGUUCCUUAAAUUCCTT against BC016579	1.21 (inactive)
CCAGCUUCAUGCGUUUAAATT against Stx16	1.4 (inactive)
GGGAUCUAAAGGCUGAAAATT against Mark4	-0.291 (inactive)
GGCCGUGUUAAGGAAUCUGTT against Cidea	0.653 (inactive)
GGAUUUCUCUGCCUGUACUTT against Gdpgp1	0.37 (inactive)
GGAAAUAUCUCUGGUAAUATT against Reln	-2.17 (active)
CGGCCUUCUCUACAAAUCATT against Rbfa	0.816 (inactive)
GGCUAAGGGUAACGUGCUGTT against Bri3	-0.263 (inactive)

Sequence	z-score
GCCAGACUGAGCUACAAAATT against Gm9732	-1.3 (inactive)
GGCCCAUAAUUAAAUGUUUTT against Stac2	0.438 (inactive)
GGAAAAUUGAUAGCAAGCUTT against Fbxw15	1.9 (inactive)
GGGAUUCAGACAUGUGCUGTT against 4930503E14Rik	-0.658 (inactive)
CCUGCUCUAUGGCAGAACGTT against Nkx2-4	0.992 (inactive)
GCUGUACGUUUGCACAUUCTT against Rc3h1	-2.87 (active)
GGUGGACAAGUUCAAAGCCTT against Atg4d	-1.56 (inactive)
CGAUUGAUGAAUCUGGUUCTT against Racgap1	-0.31 (inactive)
GCGACUUCAGAUUUCAUUATT against Srsf2	-0.439 (inactive)
GCUACAUACCCAAAUACAUTT against Trpc4ap	2.1 (active)
GGAGAGGAGUUCUUCAUUCTT against Adamts1	-1.38 (inactive)
GGAUAAGAUAAUGUCUGUGTT against Olfr716	-1.73 (inactive)
GGCCAUUCUGGAAACUCCATT against Foxp4	-0.0644 (inactive)
GGAGAAAUACAACUGAAAATT against Pcdhb7	-0.0269 (inactive)
CCUAUGGUAGAAAAAUACUTT against Fundc1	-0.252 (inactive)
GCAUUUAAUGGCAUUACUGTT against Otol1	0.596 (inactive)
CCAACAUCCUUAAGCGGCUTT against Lonp1	-0.161 (inactive)
GCUCGUUCUUCGACAUCUUTT against Stard3	-0.946 (inactive)
GCUGCUUUCUUUGGAGGACTT against Olfr484	2.27 (active)
CCCUUGCUAGUCCUUCUAUTT against Bora	-0.65 (inactive)
GGAAAUCGAGCAUGUCUUCTT against Stk32c	2.21 (active)
GCUGUAUCAGUCUUUCUAUTT against Cyp27b1	0.442 (inactive)

Sequence	z-score
CCCAAUUCCUUAACUAUUATT against Cd209a	1.02 (inactive)
GGCUUCUUCACUGAAAUUCTT against 1700074P13Rik	-1.1 (inactive)
GGAGCAGACGAUAUGCAGATT against Copb2	0.559 (inactive)
GGAGGAAAAACAGUGCAGATT against Smchd1	-1.54 (inactive)
GCUUCUUAUGAAAAGAUGCTT against Epc2	0.463 (inactive)
GCCUGAAUUUGUAAGCAGUTT against Fgf1	0.0666 (inactive)
GGAAGGUAAAUGUCUGCUCTT against Selenok	0.289 (inactive)
GGCUCUGUAUCGGAAGGCUTT against Zc3h7a	0.817 (inactive)
GGAAGAGGACCAAAGUGCUTT against Pnpla7	1.75 (inactive)
GGAGAGGUGGUAUUGUUGGTT against Olfr1297	0.29 (inactive)
GGCUGACAGACAAGAUUGUTT against Tfb1m	-1.3 (inactive)
CCACUUUUGUAAUGGAAGCTT against Mfsd6l	1.89 (inactive)
CCCAUCCAUACAAAAAUGATT against Polm	-1.73 (inactive)
CCAGAUAAUAAUUUGGAUGTT against Dhx9	0.0852 (inactive)
CCUGAACACAAGUGCUGGUTT against Clec4a4	-1.8 (inactive)
GGUCUCAUUUCAAAUGGUUTT against Lonrf3	0.63 (inactive)
GUCCUCGUAGGAACAGCAUTT against Olfr1265	-1.52 (inactive)
GGGAUAGUGUUCCUUAUCUTT against Neu1	-2.6 (active)
GGGAUAUCCUACCAGGUCATT against Ppard	-1.24 (inactive)
GCAAGCUACAUGCAUACAUTT against Zfp945	3.59 (active)

— PubChem BioAssay AID1508600 (Functional Genomics Laboratory (NCATS/FGL), 2020)
